ERK AVP inh = blocks ERK signaling stimulated by vasopressin; AID 995; actives 0.99% (n = 72,000); Potency, µM (titrated, usually from 57.5 µM), for inactives: at the highest dose activity, negative = inhibition, usual class: inhibitors; HEK293-V1b, vasopressin-stimulated pERK AlphaScreen; also: nearly all actives have a fitted effect of over 55% in size
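HEK293 cells stably expressing V1b receptor, seeded overnight in 1% FBS, were treated with compounds for 30 min at 37C, then stimulated 5 min with 25 nM vasopressin; phospho-ERK read by AlphaScreen SureFire after lysis.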
FLuc inh = inhibitors of firefly luciferase; actives 2.2% (n = 72,000); purified firefly luciferase, luminescence, 8 min; Potency, µM (series often up to 57.1 µM), without a hit: at the highest dose activity change, negative = inhibition, hits mostly inhibitors; P08659; also: nearly all actives have a fitted effect of over 40% in size
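Compounds were tested as concentration series (qHTS) against purified P. pyralis luciferase with luciferin and 10 uM ATP in 50 mM imidazole pH 7.2, 50 mM KCl, 7 mM MgCl2, 0.01% Tween 20, 0.05% BSA. Luminescence was read after 8 min at ambient temperature.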
ALOX15 inhib = blocks human 15-lipoxygenase activity; purified 15hLO-1, xylenol orange hydroperoxide absorbance; AID 887; Potency, µM (titrated, usually from 57.1 µM), inactives show top-dose activity change, negative = inhibition, most hits filed as inhibitors; P16050; actives 1.4% (n = 74,000); also: nearly all actives have a fitted effect of over 55% in size
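Compounds were preincubated 15 min at room temperature with 40 nM purified human enzyme (25 mM Hepes pH 7.5, 0.01% Triton X-100); 50 uM arachidonic acid reacted 6 min. Fe-xylenol orange detection, 30 min, absorbance ratio 573/405 nm.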
Pol III holo inh = inhibitors of bacterial DNA polymerase III holoenzyme; reconstituted DNA polymerase III holoenzyme replication, biochemical; Potency, µM (titrated, usually from 57.1 µM), without a hit: at the top dose activity change, negative = inhibition; actives 0.25% (n = 71,000)
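Reconstituted *E. coli* holoenzyme (0.35 nM Pol III, 1 nM beta, 154 nM SSB, 2 nM primase) was preincubated with compound for 15 min at RT. Synthesis on 1.4 nM ssM13Gori ran 35 min, then was stopped with PicoGreen/EDTA and read as dsDNA fluorescence.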
PK Bst = pyruvate kinase (B. stearothermophilus) modulation | purified pyruvate kinase, luminescence ATP production; ribose 5-phosphate activator present at AC10 | Potency, µM | actives 1.2% (n = 51,000) | AID 361; in the data active = potency below about 11 µM; inconclusive = mostly about 12 µM to 25 µM;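 the screen sought inhibitors and activators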;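 also: scaled between full activation by ribose 5 phosphate and full inhibition by luteolin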
Tau filament bind = binders of human tau filaments. P10636. recombinant tau filaments, thioflavin S fluorescence, 15 h; filaments grown with octadecylsulfate alongside compound. Potency, µM (top dose mostly 57.1 µM), for inactives: at the top dose activity change, negative = inhibition. actives 2% (n = 71,000). AID 596;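 also: actives lower thioflavin S fluorescence by blocking filaments or displacing dye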
Target sequence (P10636 whole entry, looked up): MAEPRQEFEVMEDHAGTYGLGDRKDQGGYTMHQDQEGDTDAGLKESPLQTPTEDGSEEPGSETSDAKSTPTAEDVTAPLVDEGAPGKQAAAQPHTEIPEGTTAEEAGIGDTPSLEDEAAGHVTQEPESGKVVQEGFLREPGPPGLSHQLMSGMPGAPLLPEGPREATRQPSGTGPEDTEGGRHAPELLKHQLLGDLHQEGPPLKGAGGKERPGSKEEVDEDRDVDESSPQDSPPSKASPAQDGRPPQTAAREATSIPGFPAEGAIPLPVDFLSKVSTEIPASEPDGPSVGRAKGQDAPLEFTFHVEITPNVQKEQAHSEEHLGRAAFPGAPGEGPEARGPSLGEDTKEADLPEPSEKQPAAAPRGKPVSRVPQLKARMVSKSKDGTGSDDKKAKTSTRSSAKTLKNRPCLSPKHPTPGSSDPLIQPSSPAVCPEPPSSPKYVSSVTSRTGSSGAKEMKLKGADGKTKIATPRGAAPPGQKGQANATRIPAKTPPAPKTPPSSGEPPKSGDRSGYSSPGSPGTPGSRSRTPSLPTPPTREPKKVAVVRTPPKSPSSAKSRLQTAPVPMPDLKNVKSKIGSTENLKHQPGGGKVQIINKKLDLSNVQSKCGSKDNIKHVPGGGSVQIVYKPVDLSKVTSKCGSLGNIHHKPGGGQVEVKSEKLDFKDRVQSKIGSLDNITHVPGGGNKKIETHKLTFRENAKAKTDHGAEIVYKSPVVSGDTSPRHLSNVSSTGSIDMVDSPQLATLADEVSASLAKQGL
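Recombinant tau protein (human, 1 uM final) plus 30 uM ODS in HEPES pH 7.4 with NaCl, DTT and thioflavine S. Compound present from the start; fluorescence at 510 nm after 15 h, 37 C.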
Active calls of the source: *; i = inactive; ? = inconclusive; · = no result given; ! = not active in a repeat; [ ] = another dose, or the depositor's remark. This is a sample that favours compounds with a hit; in the whole collection about 6% have one here. Unless noted, calls follow the shape of the dose curve; as a rule, active = well fitted curve in the direction sought with a large enough effect; inconclusive = small, poorly fitted or top-dose-only effect, or another doubt; inactive = no such curve, though single readings can be large; an effect the other way counts as inactive or inconclusive. Unless noted, % is scaled to controls: 0 for no effect and ±100 for the full control effect; potency is read from the fitted curve at half-maximal effect.

SMILES	ERK AVP inh	FLuc inh	ALOX15 inhib	Pol III holo inh	PK Bst	Tau filament bind
CCn1c(N)c(C(=O)NCC2CCCO2)sc1=S (configuration not stated)	-21%	-3%	10µM*	-2%	>57	7%
Nc1ccccc1C#Cc1ccccc1	7%	·	·	-2%	·	?
CCOc1ccc2nc(NS(C)(=O)=O)sc2c1	-13%	-15%	-12%	-2%	·	16µM*
CCn1cnc2cc(NCc3nc4ccccc4n3C)ccc21	-30%	13µM*	27%	-2%	·	7%
Oc1cccc(O)c1O	3%	·	13µM*	7.9µM*	·	-4%
CCOc1cc(C)nc(N2CCCC(C(=O)NCc3ccccc3F)C2)n1 (configuration not stated)	-22%	-1%	-7%	-2%	>57	-3%
C=CCCCCCCCCCCCC(O)CC(O)CO (configuration not stated) (tested in a mixture with another compound)	-15%	·	-5%	·	·	·
COc1ccc(NC(=O)c2[nH]c(C)c(C(C)=O)c2C)cc1Cl	?	-13%	32µM*	-4%	>57	43%
CCCn1cnc2c(c1=O)c1nc3ccccc3nc1n2CCC1=CCCCC1	-14%	3%	-2%	-5%	>57	-15%
Cc1cc(C)nc(N2CCCC(C(=O)NCCc3ccccc3F)C2)n1 (configuration not stated)	-6%	2%	1%	-7%	3.2*	2%
Nc1c2ccccc2nc2c(O)cccc12	15%[25.7 µM]	2%[25.5 µM]	14%[25.6 µM]	-6%[25.6 µM]	·	0%[25.6 µM]
COc1ccc(Cn2c3nc4ccccc4nc3c3c(=O)n(Cc4ccco4)c(C)nc32)cc1	-12%	1%	-28%	?	>57	?
CCOc1ccc(NC(=O)c2nn(C)cc2Br)cc1	·	10µM*	·	·	?	·
CCOC(=O)Nc1ccc2c(c1)N(C(=O)OC)c1ccccc1CC2	-4%	0%	6%	5%	>57	-15%
O=C(CSc1nnc(-c2ccc(Cl)cc2)o1)N1CCN(c2ccccc2)CC1	17%	-1%	-17%	-4%	>57	13µM*
COc1ccc(-c2cc(=O)c3c(O)cc(O[C@H]4OC(COC5OC(C)C(O)C(O)[C@H]5O)C(O)C(O)C4O)cc3o2)cc1O (some centres not stated)	-18%	·	-19%	·	·	·
C1CCN2CC3CC(CN4CCCC[C@@H]34)C2C1 (some centres not stated)	7%	·	-1%[25.6 µM]	·	·	·
Cc1ccc(/C=c2\sc3nc(-c4ccco4)nn3c2=O)o1	12%	-17%	?	4µM*	>57	-15%
Cc1ccc(OCCCn2c(CO)nc3ccccc32)cc1	-9%	20µM*	18%	-7%	i	5%
Clc1ccccc1-c1ccc(/C=N/n2cnnc2)o1	?	-10%	-5%	3%	·	-3%
COc1cccc(Cn2c(=O)c(-c3cccs3)nc3cnc(N(C)C)nc32)c1	20%	1%[11.4 µM]	0%	-2%	·	i
O=C(CSc1nnc2sc3ccccc3n12)c1ccco1	-9%	16µM*	-4%	-5%	i	-14%
CCOC(=O)Cc1c(C)nc2cc(-c3ccc(Cl)cc3)[nH]n2c1=O	-1%	-6%	1%	-7%	·	-10%
CCOC(=O)c1cnc(-c2ccccc2)nc1N	-16%	20µM*	-1%	-1%	i	-4%
O=C(Nc1ccccc1O)c1ccccc1O	-25%	20µM*	-15%	3%	·	-4%
Cc1cc(NCCN2CCOCC2)n2ncc(-c3ccccc3)c2n1	7%	20µM*	9%	-1%	·	-14%
CC(CN(C)C)NC(=O)c1ccc(-n2c(=O)c(=O)[nH]c3ccccc32)cc1 (configuration not stated)	·	·	0%	·	·	·
COc1ccccc1N1CCN(C(=O)CCc2ccc(S(=O)(=O)NCC(C)C)cc2)CC1	25µM*	1%	-13%	-1%	>57	15%
O=C(Nc1ccc(-c2nc3cccnc3s2)cc1)c1ccco1	·	3.2µM*	25µM*	-3%	·	64%

Screening data as filed in PubChem BioAssay.
